# Screening data deposited in PubChem BioAssay by National Center for Advancing Translational Sciences (NCATS).
# Most compounds without a hit are left out; they make up all but 17% or so of the library.
# TGFb SMAD3 inh = blocks TGF-b signaling; HepG2 CAGA-GFP TGF-b/SMAD3 reporter, GFP fluorescence, 18 h; TGF-beta stimulated, 500 pg/mL final; actives 1.2% (n = 410,000); Potency, µM (doses to about 46.1 µM), inactives show at the highest dose activity, negative = inhibition, hits mostly inhibitors; note: % is set by controls: 0 for no effect and ±100 for the full control effect; nearly all actives have a fitted effect of over 65% in size
#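 Inhibition was scored as loss of TGF-beta-induced (500 pg/mL final, 18 hours, 37 degrees C) GFP in HEPG2 cells carrying a CAGA-GFP reporter, in DMEM with 1% FBS. Well GFP was summed per cell; Activity was normalised to unstimulated and stimulated DMSO wells, then concentration-response fitting.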
# TDP1 cell noCPT = qHTS for Inhibitors of human tyrosyl-DNA phosphodiesterase 1 (TDP1): qHTS in cells in absence of CPT. DT40 Tdp1-/- hTDP1 cells, no CPT, ATP luminescence, 48 h. Potency, µM (top dose mostly 46.2 µM), for inactives: at the top dose activity change, negative = growth inhibition, most hits filed as inhibitors. actives 15% (n = 420,000); note: % is set by controls: 0 for no effect and ±100 for the full control effect; nearly all actives have a fitted effect of over 55% in size
#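 Compound effects on proliferation are scored in DT40 Tdp1-/-;hTDP1 cells in the absence of CPT. ATP levels (CellTiter-Glo luminescence) are recorded after a ≥48 hr, 37 °C incubation.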
# HepG2 viability = kills HepG2 cells in TGF-b inhibitor counter-screen; HepG2 CAGA-GFP viability, ATP luminescence, 18 h; Potency, µM (series often up to 46.1 µM), without a hit: top-dose activity change, negative = cytotoxicity, most hits filed as cytotoxic; actives 0.76% (n = 410,000)
#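 CellTiter-Glo luminescence gave cytotoxicity after 18 hours at 37 degrees C. The cells were HepG2 CAGA-GFP in 1% FBS DMEM, stimulated with 500 pg/mL TGF-beta after compound addition. %Activity was normalised to no-cell wells (complete cell-killing) and DMSO (no toxicity), and curves were fitted and classified.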
# S2 tox = reduces viability in counter-screen for ATXN expression inhibitors. actives 0.49% (n = 400,000). Potency, µM (top dose mostly 56.7 µM), hits mostly cytotoxic. S2 cells (HEK-293 line with an ATXN2-luciferase reporter) viability, CellTiter-Fluor protease fluorescence, 24 h; note: nearly all actives have a fitted effect of over 40% in size
# ATXN2 expr inh = inhibitors of ATXN2 expression; AID 1745845; HEK-293 ATXN2-luciferase reporter, luminescence, 24 h; actives 0.72% (n = 360,000); Potency, µM (titrated, usually from 57 µM), for inactives: at the top dose activity change, negative = inhibition, most hits filed as inhibitors; note: % is set by controls: 0 for no effect and ±100 for the full control effect; nearly all actives have a fitted effect of over 55% in size
#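 qHTS (up to 57 uM final) was run with 24 h compound exposure of reporter cells at 37 °C. Each well was multiplexed: SteadyGlo luminescence measured ATXN2-luciferase expression after a fluorogenic Gly-Phe-AFC viability readout (25 uM final).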
# DT40 TDP1 CPT = DT40-hTDP1 cell growth loss with CPT; actives 12% (n = 420,000); chicken DT40 Tdp1-/-;hTDP1 cells + 20 nM CPT, ATP luminescence, 48 h; Potency, µM (top dose mostly 46.2 µM), inactives show at the top dose activity change, negative = growth inhibition, usual class: inhibitors; note: % is set by controls: 0 for no effect and ±100 for the full control effect; nearly all actives have a fitted effect of over 55% in size
#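 Chicken DT40 Tdp1-/- cells stably complemented with human TDP1 were seeded at 400 cells/well in medium containing 20 nM camptothecin, exposed to pin-transferred compounds, and grown at 37 °C for at least 48 hr. Viability was read as ATP luminescence.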
# The depositor's hits bear a star; i = inactive; ? = inconclusive; · = no result shown; [ ] = remark or other dose. Calls come from the whole dose curve; as a rule, active = well fitted curve in the direction sought with a large enough effect; inconclusive = small, poorly fitted or top-dose-only effect, or another doubt; inactive = no such curve, though single readings can be large; an effect the other way counts as inactive or inconclusive. Potency is the fitted concentration of half-maximal effect.
SMILES,TGFb SMAD3 inh,TDP1 cell noCPT,HepG2 viability,S2 tox,ATXN2 expr inh,DT40 TDP1 CPT
COc1cc2c(cc1/C=C/[N+](=O)[O-])OCO2,?,2.3µM*,-61%,28µM*,-8%[11.3 µM],5.8µM*
CO[C@H]1[C@@H](O)C[C@H](O[C@H]2[C@@H](O)C[C@H](O[C@H]3[C@@H](O)C[C@H](O[C@H]4CC[C@@]5(C)[C@H](CC[C@@H]6[C@@H]5C[C@@H](O)[C@]5(C)[C@@H](C7=CC(=O)OC7)CC[C@]65O)C4)O[C@@H]3C)O[C@@H]2C)O[C@@H]1C,·,0.38µM*,·,·,·,0.53µM*
COc1ccc(-n2c(/C=C/c3ccc(O)c(O)c3)nc3ccccc3c2=O)cc1,?,18µM*,-39%,·,·,?
O=C(Oc1ccccc1)N1CCC2(CCN(Cc3ccccc3)CC2)CC1,·,-8%,·,·,·,6%
CN(C)C(=O)O/N=C(\N)COc1ccc(C(C)(C)C)cc1,?,?,-98%,?,·,21µM*
CC1=CC2OC3CC4OC(=O)C=CC=CC(=O)OCCC(C)C(O)C(=O)OCC2(CC1)C4(C)C31CO1 (configuration not stated),0%,0.16µM*,·,0.084µM*,?,0.023µM*
CCC(=O)C1=C(c2cccc([N+](=O)[O-])c2)N(C(=O)CC)n2c(nnc2C2CCCCC2)S1,5%,4.1µM*,2%,·,·,3.3µM*
CC1CN1c1cc2c(c3c1ccn3C)C1CCC2C1 (configuration not stated),-21%,8.2µM*,-2%,i,?,7.3µM*
C[C@H](CO)N1C[C@H](C)[C@@H](CN(C)S(=O)(=O)c2cccs2)Oc2ccc(NC(=O)Nc3ccc(C(F)(F)F)cc3)cc2C1=O,?,18µM*,-19%,?,?,16µM*
CN(C)C(=O)Oc1ccc(Cl)c2ccccc12,11%,-6%,3%,i,-10%,-1%
COc1ccccc1NC(=O)N(Cc1ccco1)C1CCN(C(C)=O)CC1,-17%,?,-2%,·,·,-25%
CCCNC(=O)N1[C@H]2CC[C@@H]1C(C(=O)OC)=C(c1ccccc1)C2,?,·,-8%,i,14%,-26%
CC(=O)OC1CCC2(C)C(CCC3C4CC(N5CC5)C(C(C)=O)C4(C)CC(=O)C32)C1 (configuration not stated),-24%,15µM*,-27%,?,?,12µM*
CC[C@@H](CO)NC(=O)[C@H]1C=C2c3cccc4[nH]cc(c34)C[C@H]2N(C)C1,·,-19%,·,·,·,5%
Cc1nn(Cc2ccccc2)c(Cl)c1C(=O)NC1CCCc2ccccc21 (configuration not stated),-11%,21µM*,-19%,i,-11%,?
Cc1ccc(NC(=O)Nc2ccc3nc(N4CCN(C)CC4)cc(C)c3c2)cc1F,26%,4.1µM*,-23%,?,16%,5.2µM*
Cc1ccc(NC(=O)c2cc(-c3cc(Cl)ccc3C)n[nH]2)cc1NS(C)(=O)=O,-10%,?,-32%,10µM*,?,23µM*
O=C(O)CN1C(=O)CN=C(c2ccccn2)c2cc(Cl)ccc21,-1%,-7%,5%,i,·,-2%
CN(C)c1nc(OCCNC(=O)COc2ccc(Cl)cc2Cl)nc(N2CCCCC2)n1,-21%,12µM*,-10%,i,-11%,9.2µM*
CCn1ccnc1CN1CCCC(C(=O)c2ccc(OC)cc2OC)C1 (configuration not stated),-8%,?,-22%,i,-12%,?
COc1ccc(CCNC(=O)CCc2c(C)nc3c(-c4ccc(F)cc4)c(C)nn3c2C)cc1OC,?,12µM*,9%,i,8%,8.2µM*
O=C(COc1ccc(Br)cc1)Nc1ccc(Cl)cc1C(=O)c1ccccc1,14%,-15%,1%,·,·,-3%
CC(C)(C)OC(=O)c1ncn2c1[C@@H]1CCCN1C(=O)c1c(Br)cccc1-2,·,?,·,i,7%,6%
Cc1ccc(F)cc1NC(=O)c1ccc(Cn2nc(N3CCN(c4ccccc4)CC3)ccc2=O)o1,-26%,?,-20%,·,·,?
Cc1cc(C)cc(C(=O)OC2C[C@H]3CC[C@@H](C2)N3C)c1 (some centres not stated),·,19µM*,·,·,·,24µM*
SMILES,TGFb SMAD3 inh,TDP1 cell noCPT,HepG2 viability,S2 tox,ATXN2 expr inh,DT40 TDP1 CPT
CC(C)C(=O)NC(Oc1ccccc1Cl)C(Cl)(Cl)Cl (configuration not stated),-1%,-16%,-9%,i,6%,-23%
O=C1CC(N2CC=C(c3ccccc3)CC2)C(=O)N1c1ccc(F)cc1 (configuration not stated),-8%,18µM*,-15%,i,0%,15µM*
C=C(C)C1Cc2c(ccc3c2OC2COc4cc(OC)c(OC)cc4C2C3=O)O1 (configuration not stated),·,0.1µM*,·,·,·,0.052µM*
C[C@@]12CCC(Cl)C[C@H]1CCC1C2CC[C@]2(C)C(=O)CCC12 (some centres not stated),·,20%,·,·,·,6%
O=C(Nc1ccccc1-c1ccc(Cl)cc1)c1cccnc1Cl,·,?,·,i,?,?
c1cc2c3c(cccc3c1)CC2,-10%,-24%,-5%,·,·,-5%
COC(=O)C1=C(c2ccc(-c3ccccc3)c(F)c2)C[C@@H]2CC[C@H]1N2C(=O)N1CCOCC1,-21%,1.3µM*,-12%,?,?,1.2µM*
COc1ccc2c3c1OC1C(O)C=CC4[C@@H](C2)N(C)CC[C@]314 (some centres not stated),-33%,-2%,-22%,i,1%,1%
CCOc1cc2c(cc1OCC)-n1cccc1C(c1ccc(C(C)C)cc1)NC2 (configuration not stated),?,7.3µM*,-165%,?,?,8.2µM*
CC1(C)C(=O)C=C[C@@]2(C)C1=C(O)C(=O)[C@@]1(C)C2CC[C@@]2(C)C(c3ccoc3)C[C@H]3O[C@@]321 (some centres not stated),·,12µM*,·,·,·,12µM*
Cc1ccc(-c2nc3ccccc3c(=O)n2-c2ccccn2)cc1,5%,?,6%,i,14%,?
C[C@H](CO)N1C[C@H](C)[C@H](CN(C)S(=O)(=O)c2ccc(Cl)cc2)OCc2ccccc2-c2c(n(C)c3ccccc23)C1=O,?,9.2µM*,-19%,?,?,26µM*
NC(=Nc1ccccc1)NN=Cc1c[nH]c2ccccc12,?,0.92µM*,-45%,?,-3%,1µM*
COC(=O)C1=C(c2cccc(OC)c2OC)C[C@@H]2CC[C@H]1N2C(=O)NC1CCCCC1,3%,?,-1%,i,11%,-23%
